Source: PubChem BioAssay AID504339 (National Center for Advancing Translational Sciences (NCATS), 2011)
Hit rate of the full screen: of about 390,000 compounds, about 17,000 (4.4%) were called active. About 8% were inconclusive and are not listed. Many of the other results were omitted from the sample, so actives are more common in it than they were. Unmarked numbers belong to inactive results. Calls come from the whole dose curve; as a rule, active = well fitted inhibition curve with a large enough effect; inconclusive = small, poorly fitted or top-dose-only effect; inactive = no such curve, though single readings can be large or run the other way.

Each compound was assayed against Lysine-specific demethylase 4A (Homo sapiens) (UniProt O75164) (assay: qHTS Assay for Inhibitors of JMJD2A-Tudor Domain). Settings: AlphaScreen JMJD2A-Tudor / H3K4me3 peptide binding; series mostly up to 114 µM; activity change, negative = inhibition: at the top concentration.
Sequence of Lysine-specific demethylase 4A (Homo sapiens) (O75164 whole entry, looked up, the tested form may be a part): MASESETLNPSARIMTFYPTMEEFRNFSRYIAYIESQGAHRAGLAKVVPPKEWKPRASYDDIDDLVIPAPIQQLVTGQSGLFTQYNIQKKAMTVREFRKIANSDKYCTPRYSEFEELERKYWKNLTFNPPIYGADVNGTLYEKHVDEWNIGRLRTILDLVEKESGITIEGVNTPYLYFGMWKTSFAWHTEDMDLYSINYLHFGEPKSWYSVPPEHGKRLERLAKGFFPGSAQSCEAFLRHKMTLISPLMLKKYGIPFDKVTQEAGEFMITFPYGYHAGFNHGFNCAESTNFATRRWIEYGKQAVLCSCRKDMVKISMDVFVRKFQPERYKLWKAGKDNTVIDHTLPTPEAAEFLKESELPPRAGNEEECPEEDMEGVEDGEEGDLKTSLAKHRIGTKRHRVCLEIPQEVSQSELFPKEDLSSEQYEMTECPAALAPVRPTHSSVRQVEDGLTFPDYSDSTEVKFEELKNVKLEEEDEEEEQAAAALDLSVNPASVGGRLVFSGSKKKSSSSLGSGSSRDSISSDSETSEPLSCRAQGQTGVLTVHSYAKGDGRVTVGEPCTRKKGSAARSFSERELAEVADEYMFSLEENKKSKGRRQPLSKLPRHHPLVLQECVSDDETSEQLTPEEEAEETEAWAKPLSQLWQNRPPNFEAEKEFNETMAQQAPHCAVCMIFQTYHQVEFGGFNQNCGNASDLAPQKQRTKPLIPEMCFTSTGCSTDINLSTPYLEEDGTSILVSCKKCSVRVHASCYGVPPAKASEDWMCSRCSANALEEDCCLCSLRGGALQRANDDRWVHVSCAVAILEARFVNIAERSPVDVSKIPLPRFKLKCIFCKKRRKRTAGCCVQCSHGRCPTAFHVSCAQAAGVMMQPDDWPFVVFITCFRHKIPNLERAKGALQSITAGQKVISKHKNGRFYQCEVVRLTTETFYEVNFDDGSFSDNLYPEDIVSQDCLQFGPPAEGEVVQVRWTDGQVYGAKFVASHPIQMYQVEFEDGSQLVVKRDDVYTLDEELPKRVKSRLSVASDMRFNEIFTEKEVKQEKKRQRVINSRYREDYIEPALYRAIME
% is set by controls: 0 for no effect and ±100 for the full control effect; potency is the fitted concentration of half-maximal effect.
Note: nearly all actives have a fitted effect of over 50% in size.

Question: With `O=C(CSc1ncn[nH]1)Nc1nsc(-c2ccccc2)n1` as the compound, how does the “activity change, negative = inhibition” value read?
Answer: -12.6%

Question: How did the “activity change, negative = inhibition” value turn out when `O=C(c1ccc2c(c1)N(Cc1ccccc1)C(=O)c1ccccc1S2(=O)=O)N1CCC(Cc2ccccc2)CC1` was run?
Answer: -15.2%

Question: For `Cc1cc(C)cc(C(=O)NC2C(=O)N3C(C(=O)O)=C(CSc4nnc(C)s4)CSC23)c1` (centres undefined), which Potency is on record?
Answer: 79.4 µM (active)

Question: Which “activity change, negative = inhibition” value does the source give for `Cc1cc(Nc2ccc(C(=O)N3CCCCC3)cc2)c2cccc(C)c2n1` here?
Answer: 8.87%

Question: With `COc1ccccc1-c1nnc(NC(=O)c2cccc(N3C(=O)CCC3=O)c2)o1` as the compound, how does the Potency read?
Answer: 35.5 µM (active)

Question: Which “activity change, negative = inhibition” value does the source give for `CCOC(=O)c1c(NC(=O)c2ccc(S(=O)(=O)N3CCCC(C)C3)cc2)sc2c1CCN(C(C)C)C2` (centres undefined) here?
Answer: -29.7%

Question: How did the “activity change, negative = inhibition” value turn out when `CCOc1ccc(N2CC(C(=O)NCc3ccccn3)CC2=O)cc1` (centres undefined) was run?
Answer: -5.52%

Question: How did the Potency turn out when `C=CC1=C(C(=O)O)N2C(=O)[C@@H](NC(=O)/C(=N\OCC(=O)O)c3csc(N)n3)[C@H]2SC1` was run?
Answer: 20 µM (active)

Question: With `CN(C(=O)CN(CCO)CC(=O)N(C)C(C)(C)Cc1ccccc1)C(C)(C)Cc1ccccc1` as the compound, how does the “activity change, negative = inhibition” value read?
Answer: -18.7%

Question: With `COc1cccc(OCCn2c(-c3ccc(Br)cc3)nc3ccccc3c2=O)c1` as the compound, how does the “activity change, negative = inhibition” value read?
Answer: 18.7%

Question: How did the Potency turn out when `Cc1ccc(C(=O)O)cc1-c1ccc(/C=C2\SC(=O)N(CC(=O)Nc3ccc4c(c3)OCO4)C2=O)o1` was run?
Answer: 35.5 µM (active)

Question: With `CNC(=O)NC(=O)CSc1nnc(-c2ccc(F)cc2)n1CC1CCCO1` (centres undefined) as the compound, how does the “activity change, negative = inhibition” value read?
Answer: -27.5%

Question: How did the “activity change, negative = inhibition” value turn out when `COc1cccc(NC(=O)Nc2ccc3c(c2)N(C)C(=O)c2ccccc2S3)c1` was run?
Answer: -24.2%

Question: `COCCCNCCOCCOc1ccc(Cl)cc1Br` was tested. Which Potency did it give?
Answer: 1.78 µM (active)

Question: For `O=C1CSC2(C(=O)N(Cc3ccccc3)c3ccccc32)N1c1cccc(F)c1` (centres undefined), which “activity change, negative = inhibition” value is on record?
Answer: -8.97%

Question: Which Potency does the source give for `COc1ccc(S(=O)(=O)/N=C2\C=C(NS(=O)(=O)c3ccccc3)C(=O)c3ccccc32)cc1` here?
Answer: 39.8 µM (active)

Question: For `COc1ccc2c(CNCCc3ccccc3C)c(C(=O)O)n(Cc3ccccc3C)c2c1`, which “activity change, negative = inhibition” value is on record?
Answer: -8.42%

Question: With `CCc1ccccc1NC(=O)c1ccc2nc(CCc3ccccc3)oc2c1` as the compound, how does the “activity change, negative = inhibition” value read?
Answer: -6.71%

Question: How did the “activity change, negative = inhibition” value turn out when `COc1ccc(CCNC(=O)c2cn(C)c3ccc(S(=O)(=O)N(C)C4CCCCC4)cc3c2=O)cc1OC` was run?
Answer: -4.33%

Question: With `Cc1cc(/C=C2\SC(=O)N(C)C2=O)c(C)n1-c1cccc(C(=O)O)c1` as the compound, how does the Potency read?
Answer: 56.2 µM (active)

Question: With `COc1ccc(-c2nn3c(-c4ccc(OC)cc4)nnc3c3ccccc23)cc1` as the compound, how does the “activity change, negative = inhibition” value read?
Answer: 5.15%

Question: Which “activity change, negative = inhibition” value does the source give for `CNC(=O)N1c2ccccc2C=Cc2ccccc21` here?
Answer: -7.21%

Question: How did the “activity change, negative = inhibition” value turn out when `CCN(CC)C(=O)CSc1nc2cc3c(cc2c(=O)n1CCCC(=O)NCc1ccc2c(c1)OCO2)OCO3` was run?
Answer: -12.7%

Question: How did the “activity change, negative = inhibition” value turn out when `CCOc1ccc(OCC)c(NC(=O)c2cc(C)nc3c2c(C)nn3-c2cccc(Cl)c2C)c1` was run?
Answer: 2.27%

Question: For `O=C(NCC(c1ccc(Cl)cc1)N1CCOCC1)c1ccccc1F` (centres undefined), which “activity change, negative = inhibition” value is on record?
Answer: 1.32%

Question: How did the “activity change, negative = inhibition” value turn out when `O=C(COc1ccc(Cl)cc1)NCCC1=CCCCC1` was run?
Answer: 35.4%

Question: For `Cc1cc(C)n2ncc(C(=O)N3CCCC3)c2n1`, which “activity change, negative = inhibition” value is on record?
Answer: -14.2%

Question: Which Potency does the source give for `Cc1ccc(Nc2ccccc2N)cc1` here?
Answer: 44.7 µM (active)

Question: With `O=C(Oc1ccc([N+](=O)[O-])cc1)c1ccc2ccccc2n1` as the compound, how does the Potency read?
Answer: 28.2 µM (active)

Question: With `O=C(CC1Oc2ccccc2NC1=O)NCc1ccc(F)cc1` (centres undefined) as the compound, how does the “activity change, negative = inhibition” value read?
Answer: 3.64%

Question: Which “activity change, negative = inhibition” value does the source give for `O=C(CSc1nnnn1C1CCCC1)N1CCCCC1` here?
Answer: 2.05%

Question: Which “activity change, negative = inhibition” value does the source give for `Cc1ccc(C(=O)CSc2nc(-c3ccccc3)nc3c2CCCC3)c(C)c1` here?
Answer: 27.3%

Question: How did the “activity change, negative = inhibition” value turn out when `COc1ccc(OC)c(-c2csc(NC(=O)C3=NNC(=O)CC3)n2)c1` was run?
Answer: -29.6%

Question: With `O=C(COc1ccc(Cl)cc1Cl)N/N=C/c1ccccn1` as the compound, how does the “activity change, negative = inhibition” value read?
Answer: 6.74%

Question: How did the “activity change, negative = inhibition” value turn out when `CCN(CC)S(=O)(=O)c1cccc(NC(=O)c2ccc(S(=O)(=O)N3CCCC3)cc2)c1` was run?
Answer: -24.2%

Question: `Cc1c(NS(=O)(=O)c2ccc(NC3CCCC3)c([N+](=O)[O-])c2)c(=O)n(-c2ccccc2)n1C` was tested. Which “activity change, negative = inhibition” value did it give?
Answer: -19.9%

Question: `Cc1cc(Cl)ccc1NC(=O)Cc1ccc(NC(=O)N2CCCCc3ccccc32)cc1` was tested. Which “activity change, negative = inhibition” value did it give?
Answer: -24%

Question: Which “activity change, negative = inhibition” value does the source give for `Cc1cccc(-c2nc(SCc3ccc(Br)cc3)n3[nH]c(=O)cc3n2)c1` here?
Answer: -14%

Question: How did the “activity change, negative = inhibition” value turn out when `Cn1nnnc1SCC(=O)N1CCN(Cc2ccccc2)CC1` was run?
Answer: -0.746%

Question: For `Cc1cccc(N2CCN(C(=O)CCSCc3ccccc3F)CC2)c1C`, which “activity change, negative = inhibition” value is on record?
Answer: 5.2%

Question: `COc1ccc(N2C(=O)CC(SC(C)C)C2=O)cc1` (centres undefined) was tested. Which “activity change, negative = inhibition” value did it give?
Answer: -6.9%

Question: Which Potency does the source give for `CC(=O)NNc1cc(=O)c2c(=O)n(C)c(=O)n(C)c2[nH]1` here?
Answer: 10 µM (active)

Question: With `CCCn1c(NCc2ccccc2F)nc2ccccc21` as the compound, how does the “activity change, negative = inhibition” value read?
Answer: 4.36%

Question: `O=C(COc1ccccc1)NCc1ccc2c(c1)CCN2C(=O)c1ccc(F)cc1` was tested. Which “activity change, negative = inhibition” value did it give?
Answer: -14%

Question: For `Cc1cc(OCCCCOc2ccc(C#N)cc2)ccc1[N+](=O)[O-]`, which “activity change, negative = inhibition” value is on record?
Answer: 2.11%

Question: How did the “activity change, negative = inhibition” value turn out when `COc1ccc(-n2c(C)csc2=S)cc1` was run?
Answer: -12.8%

Question: For `Cc1nn(C)cc1C(=O)NNC(=S)Nc1ccc(Cl)cc1`, which “activity change, negative = inhibition” value is on record?
Answer: -20.5%

Question: For `COc1ccc(CC(=O)N/N=C(\C)c2ccccn2)cc1`, which Potency is on record?
Answer: 89.1 µM (active)

Question: Which “activity change, negative = inhibition” value does the source give for `CCOC(=O)c1c(C)oc2nc(C)nc(Nc3ccc(CC)cc3)c12` here?
Answer: 2.91%

Question: How did the “activity change, negative = inhibition” value turn out when `Cc1cccc(N2CCN(c3ccc(NC(=O)/C=C\C(=O)O)cc3)CC2)c1` was run?
Answer: -14.3% [at 11.4 µM]

Question: For `Cc1cccc(Cc2c(C)nc3nc(SCc4ccccc4Cl)nn3c2C)c1`, which “activity change, negative = inhibition” value is on record?
Answer: 13.3%

Question: For `COc1ccc(-c2onc(C)c2C)cc1S(=O)(=O)NCc1cccs1`, which “activity change, negative = inhibition” value is on record?
Answer: -8.44%

Question: With `CCOc1ccccc1NC(=O)Cn1c2ncccc2c(=O)n1-c1ccc(C)c(C)c1` as the compound, how does the “activity change, negative = inhibition” value read?
Answer: -11.4%

Question: Which Potency does the source give for `CCC(C)(C)NC(=O)C(c1cccc(OC)c1OC)N(CC(C)C)C(=O)CCC(=O)Nc1cc(C)on1` (centres undefined) here?
Answer: 11.2 µM (active)

Question: With `Cc1ccc(NC(=O)c2oc3ccccc3c2NC(=O)Cc2cccs2)cc1` as the compound, how does the “activity change, negative = inhibition” value read?
Answer: -5.96%

Question: For `CC1CCc2noc(NC(=O)c3ccc([N+](=O)[O-])cc3)c2C1` (centres undefined), which “activity change, negative = inhibition” value is on record?
Answer: -24.3%

Question: For `COc1ccc(OCCCC(=O)Oc2ccc(OC)cc2)cc1`, which “activity change, negative = inhibition” value is on record?
Answer: -6.34%

Question: With `NC1=NC(c2cc(F)cc(F)c2)n2c(nc3ccccc32)N1` (centres undefined) as the compound, how does the “activity change, negative = inhibition” value read?
Answer: -11.9%

Question: With `c1ccc(C2CNCc3c2ccc2ccccc32)cc1` (centres undefined) as the compound, how does the “activity change, negative = inhibition” value read?
Answer: -26.7%
